Screening results deposited in PubChem by National Center for Advancing Translational Sciences (NCATS).
Sampled rows, rich in hits. Any-hit rate of the full collection: about 21%.
CHX counter: affects cycloheximide protein synthesis inhibition readout, counter-screen; cell reporter, cycloheximide protein synthesis inhibition counterscreen; max response, %; 300,000 tested, 12% active; in the data active = max response mostly above about 13%, no sharp cut-off; inactive = mostly below about 14%; note: read at 38.3 µM for the half of the compounds with a filed dose; 0% is about no effect
NS1 function inh: influenza NS1 inhibition | Potency, µM (top dose mostly 46.1 µM), for the others: top-dose activity, positive = more growth | 270,000 tested, 0.4% active | AID 2326; calls by dose curve; note: potency is the fitted concentration of half-maximal effect; actives are rising curves; nearly all actives have a fitted effect of over 50% in size
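Read-out: OD600 growth recovery of NS1-expressing budding yeast. Cells grown overnight at 30C in -URA glucose medium, washed, resuspended and diluted 1:100 in 2% galactose assay medium, pH 6.0. Same strain lacking NS1 served as positive control.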
Pf growth 48h: inhibits P. falciparum growth in the first generation, 48 h | P. falciparum luciferase growth in erythrocytes, 48 h | Potency, µM (top dose mostly 28.7 µM), for the others: top-dose activity change, negative = inhibition, hits mostly inhibitors | 310,000 tested, 5.9% active | AID 504832; note: potency is the fitted concentration of half-maximal effect; % is set by controls: 0 for no effect and ±100 for the full control effect
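Read-out is firefly luciferase luminescence from an integrated reporter in P. falciparum, so falling signal marks reduced parasite growth. Infected erythrocytes were at 2% hematocrit and 0.1% parasitemia (final) in Albumax-supplemented RPMI 1640.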
SARS PLP yeast: blocks SARS-CoV papain-like protease in a yeast assay; 330,000 tested, 0.19% active; S. cerevisiae expressing SARS-CoV PLpro, growth rescue; Potency, µM (top dose mostly 32.9 µM), for inactives: top-dose activity, positive = growth rescue, usual class: activators; AID 485353; calls by dose curve; note: potency is the fitted concentration of half-maximal effect; 0% is about no effect; nearly all actives have a fitted effect of over 55% in size
Pf growth 96h: inhibits malaria parasite growth, 96 h; P. falciparum luciferase reporter growth, 96 h; Potency, µM (titrated, usually from 28.7 µM), for the others: at the highest dose activity change, negative = inhibition, hits mostly inhibitors; 320,000 tested, 6.9% active; AID 504834; note: potency is the fitted concentration of half-maximal effect; % is set by controls: 0 for no effect and ±100 for the full control effect
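Compounds incubated with erythrocytes infected by luciferase-expressing P. falciparum (2% hematocrit, 0.05% parasitemia final) for 96 hours, 37 C in 5% CO2. Growth inhibition scored as decreased luciferase luminescence.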
Shiga toxin inh: inhibitors of Shiga toxin in Vero cells. Vero cells, Shiga toxin protein synthesis inhibition reporter. inhibition, % at 38.7 µM. 290,000 tested, 9.2% active. AID 2315; in the data active = inhibition mostly above about 28%, no sharp cut-off; inactive = mostly below about 43%; note: 0% is about no effect
* = called active by the depositor; ? = inconclusive; . = no result shown. Unless noted, calls come from the whole dose curve; as a rule, active = well fitted inhibition curve with a large enough effect; inconclusive = small, poorly fitted or top-dose-only effect, or another doubt; inactive = no such curve, though single readings can be large or run the other way.

SMILES	CHX counter	NS1 function inh	Pf growth 48h	SARS PLP yeast	Pf growth 96h	Shiga toxin inh
CN(C)C(=O)Oc1cccc2c(OC(=O)N(C)C)cccc12	-2.6	5.0%	5.4%	3.0%	.	19.8
CC(C(=O)O/N=C(\N)c1cccnc1)c1ccc([N+](=O)[O-])cc1 (stereo not given)	19.3	-2.6%	?	-2.6%	11.6%	-10.7
COC(=O)[C@]1(C)N[C@H](CN(C)C(=O)NC(C)C)[C@@H]2C(=O)N(C)C(=O)[C@@H]21	.	.	.	0.9%	.	.
N#CCCN1CCN(C2=NC(=O)C(=C3CCCCC3)S2)CC1	34.8*	-1.2%	0.0%	13.2%	2.62µM*	61.5
CCOc1ccc(OCC)c(NC(=O)C2CCCN(C(=O)c3ccc(Cl)cc3)C2)c1 (stereo not given)	.	.	?	0.3%	9.28µM*	.
O=C(COC(=O)/C=C/c1ccccc1)NC1CCS(=O)(=O)C1 (stereo not given)	.	.	16.1%	1.0%	1.9%	.
Cc1ccc(-c2nn(-c3cc(N4CCNCC4)ccc3[N+](=O)[O-])c(=O)c3ccccc23)cc1	-6.2	?	?	0.2%	0.0%	-15.1
CCOc1ccc(OCCC(=O)OCC(=O)Nc2ccc(Cl)cn2)cc1	.	.	-0.5%	-2.4%	29.6%	.
Fc1ccc(CSc2nc3ncc(Br)cc3[nH]2)cc1	-2.8	0.0%	.	2.8%	9.28µM*	-13.1
Cc1c(Cl)cccc1NC(=S)NCCc1ccc(S(N)(=O)=O)cc1	-3.9	4.6%	-13.2%	-8.4%	10.4µM*	-9.7
O=[N+]([O-])c1ccc(Cl)cc1Sc1nc2ccccc2o1	-0.1	-16.4%	8.28µM*	-13.5%	8.0%	16.9
O=C(CCl)NCc1c(Cl)cccc1-n1cccc1	-2.3	9.8%	10.4µM*	8.5%	11.7µM*	9.6
O=C(N1CCC(n2nc(-c3ccccc3)oc2=O)CC1)C1(c2ccc(Cl)cc2)CC1	-2.9	-3.3%	?	-20.3%	?	-9.6
COc1ccc2cc(CCNC(=O)c3cccc([N+](=O)[O-])c3)c(=O)[nH]c2c1	11.0	.	5.22µM*	-0.7%	?	22.7
CCOC(=O)c1cccnc1SCC(=O)Nc1ccc(C)cc1	21.9*	.	89.0%	-4.9%	-2.0%	48.0
COCCN(CCOC)S(=O)(=O)c1ccc(NC(=O)c2cnccn2)cc1	-0.8	25.6%	8.28µM*	11.2%	8.5%	9.5
COc1ccc(NC(=O)CSc2nnnn2C2CC3C=CC2C3)cc1 (stereo not given)	19.7*	-1.7%	?	-2.4%	?	31.3
NS(=O)(=O)c1ccc(N=NN2CCCCC2)cc1	52.3*	0.0%	65.4%	-0.6%	33.7%	56.4*
CCN(Cc1ccccc1)C(=O)CSc1nc(C)cc(=O)[nH]1	5.5	.	-3.0%	-2.1%	29.9%	-4.5
O=C(c1ccco1)n1nc(-c2ccc(Cl)cc2)nc1NCc1ccco1	1.6	3.8%	35.2%	.	-1.7%	37.7
COc1cccc(NC(=O)Cn2c(=O)n(C)c(=O)c3sc4c(c32)COC(C)(C)C4)c1	7.6	0.8%	4.15µM*	-2.8%	2.62µM*	-3.0
COc1ccc(NC(=O)CCNS(=O)(=O)c2ccc3[nH]c(=O)oc3c2)cc1Cl	9.9	-3.0%	19.1%	1.7%	24.5%	2.1
O[C@@H]1COC2[C@@H](O)CO[C@@H]21 (stereo not given in full)	12.2	.	.	.	.	-2.5
CCOC(=O)c1[nH]c2ccc(OCC)cc2c1NC(=O)CN1CCN(c2ccccc2)CC1	28.5*	-3.8%	?	4.1%	51.2%	59.8
COc1ccc(CCNC(=O)C2CCN(S(=O)(=O)c3cnc[nH]3)CC2)cc1OC	-7.0	-3.3%	-3.0%	-1.1%	?	-16.4
SMILES	CHX counter	NS1 function inh	Pf growth 48h	SARS PLP yeast	Pf growth 96h	Shiga toxin inh
COc1ccccc1NC(=O)CSCc1nc2ccccc2[nH]1	-5.3	0.7%	?	26.5%	11.7µM*	-5.2
CN1C(=O)NC(NC(=O)c2cccs2)(C(F)(F)F)C1=O (stereo not given)	-1.2	-6.8%	13.6%	0.1%	306.2%	-14.0
CCNC(=O)C1CC(=O)N(CCCc2ccccc2)C(=Nc2ccccc2)S1 (stereo not given)	-2.6	-13.6%	?	-1.3%	?	16.4
COc1cccc(/C=N/NC(=O)c2cc3c(OC)ccc(OC)c3[nH]2)c1O	9.5	1.6%	.	13.9%	?	11.1
CC(Oc1ccccc1)C(=O)N1CCN(c2ccc(N3CCCCCC3)nn2)CC1 (stereo not given)	.	.	?	-3.4%	10.4µM*	.
CCOc1ccccc1NC(=O)Nc1ccc(Cl)cc1	75.6*	?	?	-15.8%	?	41.3*
CCn1c(SCC(=O)c2c(N)n(C3CC3)c(=O)[nH]c2=O)nnc1-c1ccoc1C	.	.	?	-4.2%	?	.
CC[C@@]12C(=O)N(c3cccc(Cl)c3)C(=O)N1[C@H](c1ccc(Br)cc1)[C@@H]1C(=O)N(C(C)(C)C)C(=O)[C@@H]12	.	.	9.28µM*	1.6%	?	.
O=S(=O)(c1cccs1)N1CCCc2cccc(O)c21	53.6*	-31.3%	.	1.4%	68.9%	80.4*
Cc1cccc(-c2nc(C#N)c(NCC3CCCO3)o2)c1 (stereo not given)	43.8*	-8.2%	108.0%	0.0%	125.4%	88.7*
Fc1cccc(-c2cc3nc4c(c(N5CCOCC5)n3n2)CCCC4)c1	51.9*	-75.3%	8.28µM*	-16.3%	?	48.4*
Cc1ccc(-c2nc(C(=O)NCCCN(C)C)cc3c2[nH]c2ccccc23)cc1	-8.9	-0.1%	6.57µM*	-2.6%	9.28µM*	-2.8
CCC(C)(C)NC(=O)CN(C(=O)c1ccc(N2CCCC2)nc1)c1ccc(F)cc1	6.7	9.6%	4.15µM*	-6.2%	?	3.8
CC(C)NC(=O)c1[nH]nc2c1CCc1ccccc1-2	42.2*	-7.1%	4.2%	-6.6%	-28.7%	109.7*
Cc1[nH]nc2c1C(c1ccc(O)cc1)C1=C(CC(C)(C)CC1=O)N2 (stereo not given)	-1.6	1.6%	-10.1%	-1.8%	?	8.7
CCOc1ccc(NC(=O)Nc2nc(SCC)ns2)cc1	1.2	-13.6%	0.0%	1.0%	4.15µM*	10.2
COc1ccc(NC(=O)CSCC(=O)NC2(C)CCS(=O)(=O)C2)cc1 (stereo not given)	-3.9	-11.8%	-0.5%	1.5%	-3.1%	-11.6
O=C(CN(Cc1ccccc1)C(=O)CCC(=O)Nc1nccs1)NCC1CCCO1 (stereo not given)	-3.4	-0.6%	-21.5%	-1.1%	13.3%	-5.3
COc1ccc(/C=N/NS(=O)(=O)c2ccc(C)cc2)cc1	0.9	-1.1%	34.8%	-3.3%	3.29µM*	-2.1
CC(=O)OC/C=C(C)/C=C/C=C(C)/C=C/C1=C(C)CCCC1(C)C	13.8	.	.	.	.	4.8
O=C(NNC(=O)C1CCC1)c1cccc(Cl)c1	.	.	1.9%	0.4%	-13.0%	.
CC1=NN(c2ccccc2)C(=O)/C1=C\C=C\c1ccccc1	-4.1	-0.2%	?	-1.4%	11.7µM*	-2.7
COc1ccc(-c2csc(NC(=S)NC(=O)c3ccco3)n2)cc1	5.3	.	30.0%	1.2%	11.5%	-22.1
Cc1nn(C)c(Cl)c1CN1CCN(C2CCCC2)C(CCO)C1 (stereo not given)	10.8	8.6%	-20.0%	-2.6%	19.8%	13.3
CC(SCc1ccccc1)C(=O)Nc1ccc2c(c1)OCO2 (stereo not given)	37.1*	-9.3%	.	0.6%	5.5%	44.4
FC(F)(F)c1ccccc1-n1ccnc1	.	-11.8%	?	.	-12.8%	.
